Assay results reported in PubChem BioAssay (EPA / NIEHS).
Inconclusive results are not listed. Active and inactive are the calls of the source. Rule for the calls, unless noted: active = hit-call score of the fitted dose curve at least 0.9, where 1 is the maximum; inconclusive = response in the unintended direction; inactive = score below 0.9.

What was measured:
[1] = molecular target: rat Serotonin Transporter (SERT), Slc6a4 (gene 25553) (UniProt P31652); assay: NVS_TR_rSERT: NovaScreen (NVS) Transporter Assay for rat Serotonin Transporter (SERT) (AID 2283375)
Method in brief: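 Using rat forebrain membrane SERT, test chemicals compete with a radioligand for 1 hour, and bound counts are taken by filter-based scintillation. Screening starts at 25 uM in duplicate, followed by concentration series for actives.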

[2] = molecular target: Estrogen receptor beta (Homo sapiens) (UniProt Q92731); assay: OT_ER_ERbERb_1440: Odyssey Thera (OT) 24-hour HEK293T Protein-Complementation Assay for Estrogen Receptor-beta/-beta Homodimer (AID 2283380);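 note: scored as signal increase over DMSO baseline for both agonists and antagonists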
Method in brief: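 HEK293T cells stably expressing ER beta LBD (aa 310-547) homodimer fragment-complementation reporter, dosed 24 h. Cells formaldehyde-fixed, Draq5-stained; gain in nuclear (agonist) or nuclear plus cytoplasmic (antagonist) fluorescence versus DMSO read by laser scanning cytometry.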

[3] = molecular target: Estrogen receptor (Homo sapiens) (UniProt P03372); assay: OT_ERa_GFPERaERE_0480: Odyssey Thera (OT) 8-hour HeLa Transcription Induction Assay for Estrogen Receptor (AID 2283381; active = hit-call score of the fitted dose curve at least 0.9, where 1 is the maximum; inactive = score below 0.9)
Method in brief: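 An 8 h HeLa transcription-induction format with a GFP reporter under ERE control, read by fluorescence microscopy; single endpoint fitted positively with DMSO as baseline.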

[4] = molecular target: Estrogen receptor (Homo sapiens) (UniProt P03372); assay: OT_ERa_GFPERaERE_0120: Odyssey Thera (OT) 2-hour HeLa Transcription Induction Assay for Estrogen Receptor (AID 2283382)
Method in brief: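 Two-hour compound treatment of HeLa cells preceded microscopy imaging of an inducible fluorescent reporter. Image-based quantification gave one endpoint, analysed for signal increase relative to DMSO controls.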

[5] = molecular target: Retinoic acid receptor RXR-alpha (Homo sapiens) (UniProt P19793); assay: OT_NURR1_NURR1RXRa_0480: Odyssey Thera (OT) 8-hour HEK293T Protein Complementation Assay for Nurr1/retinoid X receptor (RXR) (AID 2283385)
Method in brief: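 Gain in fluorescent complementation signal over DMSO, measured 8 hours after chemical dosing of human kidney HEK293T cells, indicated enhanced Nurr1–RXRα association.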

[6] = molecular target: Retinoic acid receptor RXR-alpha (Homo sapiens) (UniProt P19793); assay: OT_NURR1_NURR1RXRa_1440: Odyssey Thera (OT) 24-hour HEK293T Protein Complementation Assay for Nurr1/retinoid X receptor (RXR) (AID 2283386)
Method in brief: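 Cell-based binding reporter: HEK293T cells, 24 h exposure, fluorescence-detected fragment complementation, DMSO as baseline.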

[7] = molecular target: Peroxisome proliferator-activated receptor gamma (Homo sapiens) (UniProt P37231); assay: OT_PPARg_PPARgSRC1_1440: Odyssey Thera (OT) 24-hour Protein-Complementation Assay for Peroxisome Proliferator-activated Receptor Gamma/ SRC-1 Co-activator (AID 2283388)
Method in brief: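 Cells carrying the PPARg/SRC-1 fragment-complementation reporter receive compound for 24 hours, are fixed and counterstained with Draq5, then imaged. Increased nuclear relative to cytoplasmic YFP fluorescence above DMSO baseline indicates binding activity.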

[8] = molecular target: human Dopamine Transporter (DAT), SLC6A3 (gene 6531) (UniProt Q01959); assay: NVS_TR_hDAT: NovaScreen (NVS) Transporter Assay for human Dopamine Transporter (DAT) (AID 2283374);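 note: activity means loss of bound radioligand signal relative to DMSO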
Method in brief: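 hDAT membranes + tritiated/iodinated radioligand, competitive displacement; 1 h; filter scintillation readout. Single conc 25 uM (duplicate), then conc-response for actives. DMSO = negative control.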

[9] = molecular target: human Norepinephrine Transporter (NET), SLC6A2 (gene 6530) (UniProt P23975); assay: NVS_TR_hNET: NovaScreen (NVS) Transporter Assay for human Norepinephrine Transporter (NET) (AID 2283377);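 note: cell-free membrane protein extracted from CHO cells expressing human NET; displacement of radioligand from human NET seen as loss of scintillation signal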
Method in brief: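 CHO cell extracts expressing the transporter; tritiated or iodinated tracer displaced competitively; filtration plus scintillation readout at 1 h. Single-point duplicates at 25 uM, concentration series for follow-up; activity = signal drop relative to DMSO.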

[10] = molecular target: mouse Estrogen Receptor alpha (Era), Esr1 (gene 13982) (UniProt P19785); assay: NVS_NR_mERa: NovaScreen (NVS) Nuclear Receptor Binding Assay for mouse Estrogen Receptor alpha (Era) (AID 2283378);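 note: hit means loss of bound radioligand signal relative to DMSO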
Method in brief: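 Measurements come from scintillation counting after filtration, taken 18 hours after chemicals were added to a cell-free mouse Era preparation with radioligand. Screening was duplicate at 25 uM, with concurrent positive and negative controls and confirmatory concentration series for actives.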

[11] = CEETOX_H295R_11DCORT: CeeTox H295R High-throughput Steroidogenesis Assay for 11-Deoxycortisol (11DCORT) (AID 2283432; active = hit-call score of the fitted dose curve at least 0.9, where 1 is the maximum; inactive = score below 0.9;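 for AC50: human adrenal H295R cells prestimulated with 10 µM forskolin for 48 h; 11-deoxycortisol secreted into the medium measured by LC-MS/MS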); conditions: actives raise or lower the signal
Method in brief: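 H295R cells prestimulated 48 h with 10 uM forskolin, then exposed 48 h to chemical in 0.1% DMSO. 11-Deoxycortisol in medium quantified by HPLC-MS/MS after MTBE extraction; bidirectional fit versus DMSO. MTT viability read in same wells.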

[12] = CEETOX_H295R_OHPREG: CeeTox H295R High-throughput Steroidogenesis Assay for OH-Pregnenolone (OHPREG) (AID 2283434; active = hit-call score of the fitted dose curve at least 0.9, where 1 is the maximum; inactive = score below 0.9); conditions: actives raise or lower the signal
Method in brief: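 H295R, 10 uM forskolin pre-stim 48 h; test chemical 48 h, 0.1% DMSO final. MTBE extraction, reverse-phase C18 HPLC-ESI+ MS/MS of medium. Gain/loss vs DMSO; viability by MTT in same wells.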

[13] = CEETOX_H295R_OHPROG: CeeTox H295R High-throughput Steroidogenesis Assay for OH-Progesterone (OHPROG) (AID 2283435; active = hit-call score of the fitted dose curve at least 0.9, where 1 is the maximum; inactive = score below 0.9;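 for AC50: human adrenal H295R cells primed 48 h with 10 µM forskolin; 17alpha-hydroxyprogesterone secreted into medium measured by HPLC-MS/MS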); conditions: actives raise or lower the signal
Method in brief: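 Human adrenocortical H295R cells, passage 10 or lower, were treated with chemical for 48 h after forskolin priming, and hormone output in the medium was quantified by LC-MS/MS.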

[14] = CEETOX_H295R_ANDR: CeeTox H295R High-throughput Steroidogenesis Assay for Androstenedione (ANDR) (AID 2283436; active = hit-call score of the fitted dose curve at least 0.9, where 1 is the maximum; inactive = score below 0.9;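 note: human H295R adrenal cells exposed for 48 h with androstenedione measured in medium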); conditions: actives raise or lower the signal
Method in brief: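 48 h chemical exposure, H295R cells, DMEM/F12 + ITS+ and Nu-Serum. Medium androstenedione: MTBE extraction, C18 reverse-phase HPLC, ESI+ MS/MS. Fit bidirectional vs DMSO; MTT viability in same wells.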

[15] = CEETOX_H295R_CORTIC: CeeTox H295R High-throughput Steroidogenesis Assay for Corticosterone (CORTIC) (AID 2283437; active = hit-call score of the fitted dose curve at least 0.9, where 1 is the maximum; inactive = score below 0.9;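 note: corticosterone secreted into medium quantified by mass spectrometry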;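 for AC50: human H295R adrenal cells prestimulated with forskolin before chemical exposure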); conditions: actives raise or lower the signal
Method in brief: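 48 h forskolin (10 uM) prestim, then 48 h chemical exposure, final DMSO 0.1%. Readout: corticosterone in medium by LC-MS/MS after MTBE extraction. Gain/loss fit vs DMSO; MTT viability in same wells.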

[16] = CEETOX_H295R_CORTISOL: CeeTox H295R High-throughput Steroidogenesis Assay for Cortisol (AID 2283438; active = hit-call score of the fitted dose curve at least 0.9, where 1 is the maximum; inactive = score below 0.9;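 note: cortisol secreted into medium quantified by LC-MS/MS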); conditions: actives raise or lower the signal
Method in brief: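 Steroidogenesis in H295R, per modified OECD 456: 48 h forskolin (10 uM), then 48 h exposure, 0.1% DMSO. Cortisol by extraction and tandem MS; viability by MTT (570/650 nm); cytotoxic chemicals diluted and re-tested.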

[17] = molecular target: Bile acid receptor (Homo sapiens) (UniProt Q96RI1); assay: OT_FXR_FXRSRC1_0480: Odyssey Thera (OT) 8-hour HEK293T Protein-Complementation Assay for Farnesoid X receptor/SRC-1 Co-activator (AID 2283383)
Method in brief: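 Readings were taken 8 h after dosing HEK293T cells in a split-reporter complementation format pairing FXR with SRC-1. Increased fluorescence relative to DMSO-treated wells defined activity.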

[18] = molecular target: Bile acid receptor (Homo sapiens) (UniProt Q96RI1); assay: OT_FXR_FXRSRC1_1440: Odyssey Thera (OT) 24-hour HEK293T Protein-Complementation Assay for Farnesoid X receptor/SRC-1 Co-activator (AID 2283384)
Method in brief: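 Single endpoint, analysed for increased fluorescence against DMSO controls. HEK293T cells carrying FXR and SRC-1 linked to complementary reporter halves were exposed to chemicals for 24 h before reading.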

[19] = molecular target: Peroxisome proliferator-activated receptor gamma (Homo sapiens) (UniProt P37231); assay: OT_PPARg_PPARgSRC1_0480: Odyssey Thera (OT) 8-hour Protein-Complementation Assay for Peroxisome Proliferator-activated Receptor Gamma / SRC-1 Co-activator (AID 2283387);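 note: nuclear to cytoplasmic split Venus YFP fluorescence ratio reporting PPARg SRC-1 interaction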
Method in brief: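 HEK293T transiently transfected with PPARg and SRC-1 fused to Venus YFP fragments, compounds 8 h at 37C. Fixed, Draq5-stained cells imaged; nuclear/cytoplasmic 488 nm fluorescence ratio over at least 350 cells per image; gain fitted versus DMSO.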

[20] = molecular target: Agonist Androgen Response Element (ARE), AR (gene 367) (UniProt P10275); assay: OT_AR_ARELUC_AG_1440: Odyssey Thera (OT) 24-hour CHO-K1 Luciferase Assay for Agonist Androgen Response Element (ARE) (AID 2283379)
Method in brief: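 Gain-of-signal reporter endpoint: cells (CHO-K1, hamster) are treated 24 h, luciferin/ATP reagent added, and luminescence compared with DMSO baseline.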

Sequence of Retinoic acid receptor RXR-alpha (Homo sapiens) (P19793 whole entry, looked up, the tested form may be a part): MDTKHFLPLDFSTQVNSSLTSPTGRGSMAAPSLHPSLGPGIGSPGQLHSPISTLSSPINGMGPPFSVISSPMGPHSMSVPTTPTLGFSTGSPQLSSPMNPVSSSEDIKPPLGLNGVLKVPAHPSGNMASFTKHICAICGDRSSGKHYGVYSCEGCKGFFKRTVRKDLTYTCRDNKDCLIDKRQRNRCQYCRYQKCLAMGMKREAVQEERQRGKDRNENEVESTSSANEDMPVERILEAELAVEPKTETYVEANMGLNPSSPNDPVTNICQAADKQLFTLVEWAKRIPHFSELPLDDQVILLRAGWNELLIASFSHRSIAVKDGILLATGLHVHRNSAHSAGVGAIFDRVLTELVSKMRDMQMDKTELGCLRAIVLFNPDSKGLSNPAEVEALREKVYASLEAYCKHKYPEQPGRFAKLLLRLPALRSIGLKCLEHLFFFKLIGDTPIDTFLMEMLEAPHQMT
Sequence of Peroxisome proliferator-activated receptor gamma (Homo sapiens) (P37231 whole entry, looked up, the tested form may be a part): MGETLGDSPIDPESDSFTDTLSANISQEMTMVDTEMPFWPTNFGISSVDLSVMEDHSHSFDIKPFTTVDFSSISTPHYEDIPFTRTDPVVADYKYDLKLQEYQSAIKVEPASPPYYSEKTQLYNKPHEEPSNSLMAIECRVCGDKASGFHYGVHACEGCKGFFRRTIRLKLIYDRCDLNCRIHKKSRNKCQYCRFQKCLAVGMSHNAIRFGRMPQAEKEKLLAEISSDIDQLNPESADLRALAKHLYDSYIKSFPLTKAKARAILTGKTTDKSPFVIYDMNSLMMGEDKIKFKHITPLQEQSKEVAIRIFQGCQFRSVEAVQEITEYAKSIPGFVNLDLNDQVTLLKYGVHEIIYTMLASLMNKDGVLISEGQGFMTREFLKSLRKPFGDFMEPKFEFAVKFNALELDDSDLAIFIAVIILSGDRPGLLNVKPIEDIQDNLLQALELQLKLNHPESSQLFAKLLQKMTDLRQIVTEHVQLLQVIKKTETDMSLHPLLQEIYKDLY
Sequence of Estrogen receptor (Homo sapiens) (P03372 whole entry, looked up): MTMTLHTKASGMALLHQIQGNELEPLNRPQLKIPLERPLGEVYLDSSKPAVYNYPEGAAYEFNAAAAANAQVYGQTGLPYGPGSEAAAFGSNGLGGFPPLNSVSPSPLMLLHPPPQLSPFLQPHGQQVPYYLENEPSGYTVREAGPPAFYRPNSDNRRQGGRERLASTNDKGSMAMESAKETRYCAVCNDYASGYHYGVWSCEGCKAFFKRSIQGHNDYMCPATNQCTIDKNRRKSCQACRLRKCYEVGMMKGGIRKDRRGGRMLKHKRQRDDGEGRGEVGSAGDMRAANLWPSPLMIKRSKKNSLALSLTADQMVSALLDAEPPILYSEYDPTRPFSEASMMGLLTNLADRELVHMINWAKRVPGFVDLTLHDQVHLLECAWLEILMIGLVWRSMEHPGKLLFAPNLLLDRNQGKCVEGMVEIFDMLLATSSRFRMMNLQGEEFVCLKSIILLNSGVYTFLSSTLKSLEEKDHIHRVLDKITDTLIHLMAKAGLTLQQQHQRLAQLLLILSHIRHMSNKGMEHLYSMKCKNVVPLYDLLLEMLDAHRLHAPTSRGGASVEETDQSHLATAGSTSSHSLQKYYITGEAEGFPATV
Sequence of mouse Estrogen Receptor alpha (Era), Esr1 (gene 13982) (P19785 whole entry, looked up): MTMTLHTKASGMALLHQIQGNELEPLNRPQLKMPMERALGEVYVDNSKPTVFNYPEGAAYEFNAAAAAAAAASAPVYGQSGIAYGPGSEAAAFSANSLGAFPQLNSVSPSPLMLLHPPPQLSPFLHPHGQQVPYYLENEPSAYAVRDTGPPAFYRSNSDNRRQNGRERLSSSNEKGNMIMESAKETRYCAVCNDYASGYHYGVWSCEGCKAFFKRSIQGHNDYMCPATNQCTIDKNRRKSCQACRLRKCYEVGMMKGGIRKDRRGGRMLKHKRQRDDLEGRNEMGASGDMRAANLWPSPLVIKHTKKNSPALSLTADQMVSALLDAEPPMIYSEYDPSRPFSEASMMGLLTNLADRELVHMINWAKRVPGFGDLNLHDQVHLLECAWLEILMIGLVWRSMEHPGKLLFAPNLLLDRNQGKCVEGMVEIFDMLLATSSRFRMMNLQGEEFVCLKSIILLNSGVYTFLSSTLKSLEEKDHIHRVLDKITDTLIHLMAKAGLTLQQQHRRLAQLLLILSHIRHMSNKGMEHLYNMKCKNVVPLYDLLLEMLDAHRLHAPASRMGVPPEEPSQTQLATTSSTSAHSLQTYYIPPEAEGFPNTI
Sequence of Estrogen receptor beta (Homo sapiens) (Q92731 whole entry, looked up, the tested form may be a part): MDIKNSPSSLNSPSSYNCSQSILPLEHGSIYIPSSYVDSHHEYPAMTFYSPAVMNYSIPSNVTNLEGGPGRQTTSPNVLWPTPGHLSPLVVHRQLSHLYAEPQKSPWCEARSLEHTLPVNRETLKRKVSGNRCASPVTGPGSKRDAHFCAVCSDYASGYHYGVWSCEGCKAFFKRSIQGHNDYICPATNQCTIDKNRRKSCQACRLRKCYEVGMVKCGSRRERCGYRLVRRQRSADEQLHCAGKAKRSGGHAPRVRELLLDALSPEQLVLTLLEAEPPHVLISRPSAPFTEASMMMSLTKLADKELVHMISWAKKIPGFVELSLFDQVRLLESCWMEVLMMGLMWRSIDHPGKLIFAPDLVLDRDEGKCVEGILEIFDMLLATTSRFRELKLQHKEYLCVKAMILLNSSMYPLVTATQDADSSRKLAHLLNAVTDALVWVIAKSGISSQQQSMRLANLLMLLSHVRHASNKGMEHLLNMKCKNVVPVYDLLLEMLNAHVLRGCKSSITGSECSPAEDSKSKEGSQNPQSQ
Sequence of Bile acid receptor (Homo sapiens) (Q96RI1 whole entry, looked up): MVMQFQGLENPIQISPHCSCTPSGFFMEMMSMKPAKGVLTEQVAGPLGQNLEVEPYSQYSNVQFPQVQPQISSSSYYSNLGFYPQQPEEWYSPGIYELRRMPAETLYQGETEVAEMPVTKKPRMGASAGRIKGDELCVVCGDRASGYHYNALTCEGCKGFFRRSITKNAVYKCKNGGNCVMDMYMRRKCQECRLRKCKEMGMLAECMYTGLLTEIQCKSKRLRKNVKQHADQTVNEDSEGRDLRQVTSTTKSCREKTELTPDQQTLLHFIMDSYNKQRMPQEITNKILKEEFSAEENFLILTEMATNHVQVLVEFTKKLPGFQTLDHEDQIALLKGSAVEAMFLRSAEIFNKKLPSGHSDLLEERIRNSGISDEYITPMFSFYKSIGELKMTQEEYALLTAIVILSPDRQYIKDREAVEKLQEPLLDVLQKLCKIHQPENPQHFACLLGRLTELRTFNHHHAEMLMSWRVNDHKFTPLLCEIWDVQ
Sequence of human Norepinephrine Transporter (NET), SLC6A2 (gene 6530) (P23975 whole entry, looked up): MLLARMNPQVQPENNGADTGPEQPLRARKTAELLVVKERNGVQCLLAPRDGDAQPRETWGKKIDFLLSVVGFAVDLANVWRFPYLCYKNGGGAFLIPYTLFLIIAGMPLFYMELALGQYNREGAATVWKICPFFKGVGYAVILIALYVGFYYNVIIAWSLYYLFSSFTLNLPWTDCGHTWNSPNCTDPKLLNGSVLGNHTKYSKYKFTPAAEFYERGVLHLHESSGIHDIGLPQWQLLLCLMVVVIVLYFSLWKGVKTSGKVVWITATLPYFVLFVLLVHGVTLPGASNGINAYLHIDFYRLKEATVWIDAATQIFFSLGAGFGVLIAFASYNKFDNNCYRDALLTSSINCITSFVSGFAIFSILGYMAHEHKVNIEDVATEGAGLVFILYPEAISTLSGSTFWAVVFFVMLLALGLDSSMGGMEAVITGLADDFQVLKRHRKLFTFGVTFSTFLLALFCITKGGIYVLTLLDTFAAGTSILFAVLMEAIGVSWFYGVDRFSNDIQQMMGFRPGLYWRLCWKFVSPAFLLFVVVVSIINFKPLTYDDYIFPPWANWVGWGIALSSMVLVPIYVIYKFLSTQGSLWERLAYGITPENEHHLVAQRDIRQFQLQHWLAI
Sequence of human Dopamine Transporter (DAT), SLC6A3 (gene 6531) (Q01959 whole entry, looked up): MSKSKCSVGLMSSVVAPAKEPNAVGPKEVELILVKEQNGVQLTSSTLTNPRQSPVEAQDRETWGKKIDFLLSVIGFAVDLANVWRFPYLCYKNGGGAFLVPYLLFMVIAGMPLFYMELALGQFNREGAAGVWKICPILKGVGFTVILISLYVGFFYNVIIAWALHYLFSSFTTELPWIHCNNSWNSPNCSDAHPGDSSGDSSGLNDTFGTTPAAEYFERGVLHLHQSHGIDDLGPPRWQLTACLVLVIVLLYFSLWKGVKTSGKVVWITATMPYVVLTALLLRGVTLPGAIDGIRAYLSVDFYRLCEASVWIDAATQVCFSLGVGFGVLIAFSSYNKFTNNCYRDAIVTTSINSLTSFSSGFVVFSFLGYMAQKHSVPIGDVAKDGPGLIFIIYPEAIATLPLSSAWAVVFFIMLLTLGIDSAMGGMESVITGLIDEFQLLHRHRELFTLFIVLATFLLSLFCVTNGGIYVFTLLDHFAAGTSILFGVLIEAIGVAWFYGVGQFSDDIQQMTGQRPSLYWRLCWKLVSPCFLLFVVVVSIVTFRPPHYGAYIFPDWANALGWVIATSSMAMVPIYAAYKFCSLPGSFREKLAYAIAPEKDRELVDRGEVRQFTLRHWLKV

For `Cc1ccc(S(=O)(=O)NC(=O)NN2CCCCCC2)cc1`, the outcome [1] was “inactive”, the outcome [2] was “inactive” and the outcome [3] was “inactive”. For the same compound, the outcome [4] was “inactive”, the outcome [5] was “inactive” and the outcome [6] was “inactive”. The outcome [7] was “inactive”.

For `C=CCc1cc(S(=O)(=O)c2ccc(O)c(CC=C)c2)ccc1O`, the AC50 [8] was 7.48 µM (active), the AC50 [9] was 6.96 µM (active) and the AC50 [10] was 14.6 µM (active). The outcome [2] was “inactive”, the outcome [3] was “inactive” and the outcome [4] was “inactive”. For the same compound, the outcome [7] was “inactive”, the AC50 [11] was 6.4 µM (active) and the AC50 [12] was 12.4 µM (active). The AC50 [13] was 0.165 µM (active), the outcome [14] was “inactive” and the AC50 [15] was 0.0971 µM (active). The AC50 [16] was 5.57 µM (active).

In the case of `CCCOc1ccc(S(=O)(=O)N2CCN(CC)CC2)cc1-c1nc2c(CC)n(Cc3ccccn3)nc2c(=O)[nH]1`, the AC50 [8] is reported as 25 µM (active), the outcome [1] is reported as “inactive” and the outcome [2] is reported as “inactive”. For the same compound, the outcome [3] was “inactive”, the outcome [4] was “inactive” and the outcome [17] was “inactive”. For the same compound, the outcome [18] was “inactive”, the outcome [5] was “inactive” and the outcome [19] was “inactive”. The outcome [7] was “inactive”, the outcome [11] was “inactive” and the outcome [12] was “inactive”. For the same compound, the outcome [13] was “inactive”, the outcome [15] was “inactive” and the outcome [16] was “inactive”.

In the case of `CCCCCCCCCCCCCCCCOS(=O)(=O)O`, the AC50 [9] is reported as 19.6 µM (active), the AC50 [10] is reported as 7.04 µM (active) and the outcome [20] is reported as “inactive”. The outcome [2] was “inactive”, the outcome [3] was “inactive” and the outcome [4] was “inactive”. The outcome [17] was “inactive”, the outcome [5] was “inactive” and the outcome [6] was “inactive”. For the same compound, the outcome [7] was “inactive”.

With `OC[C@H]1O[C@@H]2O[C@H]3[C@H](O)[C@@H](O)[C@@H](O[C@H]4[C@H](O)[C@@H](O)[C@@H](O[C@H]5[C@H](O)[C@@H](O)[C@@H](O[C@H]6[C@H](O)[C@@H](O)[C@@H](O[C@H]7[C@H](O)[C@@H](O)[C@@H](O[C@H]1[C@H](O)[C@H]2O)O[C@@H]7CO)O[C@@H]6CO)O[C@@H]5CO)O[C@@H]4CO)O[C@@H]3CO` the AC50 [10] was 10.3 µM (active), the outcome [2] was “inactive” and the outcome [3] was “inactive”. For the same compound, the outcome [4] was “inactive”, the outcome [5] was “inactive” and the outcome [6] was “inactive”. The outcome [7] was “inactive”.

With `C[C@]12C=CC(=O)C=C1CC[C@H]1[C@@H]3C[C@@H](O)[C@](O)(C(=O)CO)[C@@]3(C)C[C@H](O)[C@@]12F` the outcome [10] was “inactive”, the outcome [3] was “inactive” and the outcome [4] was “inactive”. For the same compound, the outcome [5] was “inactive”, the outcome [6] was “inactive” and the outcome [7] was “inactive”. The outcome [11] was “inactive”, the outcome [12] was “inactive” and the outcome [13] was “inactive”. The AC50 [15] was 19.8 µM (active) and the outcome [16] was “inactive”.

In the case of `CC(C)C(=O)Nc1ccc([N+](=O)[O-])c(C(F)(F)F)c1`, the outcome [10] is reported as “inactive”, the outcome [2] is reported as “inactive” and the outcome [3] is reported as “inactive”. For the same compound, the outcome [4] was “inactive”, the outcome [17] was “inactive” and the outcome [5] was “inactive”. The outcome [19] was “inactive” and the outcome [7] was “inactive”.

For `CCc1ccc(O)c(C(C)(C)C)c1`, the outcome [10] was “inactive”, the outcome [2] was “inactive” and the outcome [3] was “inactive”. The outcome [4] was “inactive”, the outcome [19] was “inactive” and the outcome [7] was “inactive”.
